Assay results published in ChEMBL document CHEMBL4296182, “CO-ADD screening of NIH NCI Diversity Set V”.
For part of these data: Measured potencies and affinities stand elsewhere.

tested on: Escherichia coli; test: Antibacterial activity against Escherichia coli ATCC 25922 (CO-ADD:GN_001); MIC in CAMBH media using NBS plates, by Resazurin F(560/590); format: functional; details: Concentration 20 uM, ASSAY_TEST Inhibition of Bacterial Growth, detection method Resazurin, Fluorescence (ex560/em590), MEDIA CAMHB, plate type 384well, CORNING #3640, time 18 hr

Going from `CCOC(=O)N1C/C(=C\c2ccccc2)C(=O)/C(=C/c2ccccc2)C1` to `COC1OC2COC(c3ccccc3)OC2C(=O)C1NC(=O)c1ccccc1` (stereo not drawn), the Inhibition rises from 0.16% to 10.65%.

Going from `COc1cc(-c2ccc(Nc3ccccc3C(=O)O)c(OC)c2)ccc1Nc1ccccc1C(=O)O` to `c1ccc2cc(OCCOCCOc3ccc4ccccc4c3)ccc2c1`, the Inhibition rises from 4.59% to 5.4%.

Going from `NC(=O)Nc1ccc(Nc2ccccc2)cc1` to `Cc1ccc(C(=N)Nc2ccccc2)cc1`, the Inhibition falls from 5.39% to 1.43%.

First: CCOC(=O)c1c(C)nc(C)c(C(=O)OCC)c1-c1cccnc1
Second: CCOC(=O)c1c(C)oc(C)c(C(=O)OCC)c1=O
The Inhibition of the first is lower: -4.27% for the first, -0.85% for the second.

Going from `COC(=O)c1cc(C)c(C)cc1NC1OC(CO)C(O)C1O` (stereo not drawn) to `COc1cc(NC(C)=O)c2ncccc2c1NC(C)=O`, the Inhibition falls from -12.77% to -13.22%.

Going from `CN(C)C(=S)/N=c1\ssc(=S)n1Cc1ccco1` to `CN(C)C(=O)OCC1COc2ccccc2O1` (stereo not drawn), the Inhibition rises from 0.6% to 7.79%.

Going from `O=C(O)/C=C\c1cc2c(cc1[N+](=O)[O-])OCO2` to `O=C(O)c1ccc(O)c(O)c1` [PROTOCATECHUIC ACID], the Inhibition rises from 7.39% to 11.18%.

Compared with `CSC(=N)NS(=O)(=O)c1ccc(NC(C)=O)cc1`, `CC(=O)Nc1ccc(Cc2nc3c(=O)n(C)c(=O)n(C)c3[nH]2)cc1` is lower in Inhibition: 12.78% for the first, 3.26% for the second.

Going from `CSc1nc(O)nnc1Sc1ccccc1` to `c1ccc(-c2cc3ccccc3[nH]2)cc1` [2-PHENYL-1H-INDOLE], the Inhibition rises from 6.74% to 16.97%.

Going from `NC(=S)N/N=C/c1cc(-c2cccc(N)c2)ccn1` to `Cc1cc(NC(=O)c2ccccc2)c(Cl)cc1N`, the Inhibition falls from 11.56% to 3.07%.

Compared with `CC1(c2ccc3ccccc3c2)CCC(=O)O1` (stereo not drawn), `O=S(=O)(O)c1ccc(/N=N/c2ccccc2)cc1` is lower in Inhibition: 7.71% for the first, 5.47% for the second.

Compared with `CC1=C(O)C(=O)C(c2c(C)cc(C)c(Br)c2C)=C(O)C1=O`, `COC(=O)C1=C(C)NC(C)=C(C(=O)OC)C(N2C(=O)CCC2=O)C1` (stereo not drawn) is lower in Inhibition: 4.64% for the first, 0.27% for the second.

First: C(=C\CSc1ccccn1)/CSc1ccccn1
Second: CC(=O)OCCN1c2ccccc2Sc2cnccc21
The Inhibition of the first is higher: 9.4% for the first, -8.04% for the second.

Going from `Clc1nc(Oc2ccccc2)nc(-c2cn(-c3ccccc3)c3ccccc23)n1` to `Cc1ccc(/N=N/c2c(N)nn(-c3ccccc3)c2N)cc1`, the Inhibition rises from 6.07% to 11.08%.

Compared with `COC(=O)C1=CC(=O)N2CCN=C2S1`, `CCNc1nn2ccccc2c1/C=C(/C#N)C(=O)OCC` is higher in Inhibition: -3.52% for the first, 7.73% for the second.

Going from `CC(C)CNC(=O)/C=C\C(=O)O` to `N#CNC(=N)c1ccccc1`, the Inhibition falls from -14.17% to -14.26%.

First: CSc1nc(O)cc(Cl)n1
Second: Cn1ncc2c(Nc3ccc(O)cc3)nc(Cl)nc21
The Inhibition of the first is higher: 7.44% for the first, 3.23% for the second.

Compared with `O=C1CCCc2cc3c(cc21)CC1(C3)Cc2cc3c(cc2C1)C(=O)CCC3`, `C=CCNC(=S)N1CCN(c2ccccc2Cl)CC1` is lower in Inhibition: 9.88% for the first, -14.86% for the second.

Going from `Nc1ccc(Br)cc1Br` to `Nc1cnc(Nc2ccc(Br)cc2)nc1N.O=S(=O)(O)O`, the Inhibition falls from 2.13% to -16.03%.

`CCCn1cnc2c(Sc3c([N+](=O)[O-])ncn3C)nc(N)nc21` showed an Inhibition of 6.82%.

tested on: Klebsiella pneumoniae; details: Concentration 20 uM; ASSAY_TEST Inhibition of Bacterial Growth; detection method Absorption (OD600); MEDIA CAMHB; plate type 384well; NBS; CORNING #3640; time 18 hr

Compared with `CCOC(=O)N1C/C(=C\c2ccccc2)C(=O)/C(=C/c2ccccc2)C1`, `COC1OC2COC(c3ccccc3)OC2C(=O)C1NC(=O)c1ccccc1` (stereo not drawn) is lower in Inhibition: 12.83% for the first, 10.3% for the second.

Compared with `COc1cc(-c2ccc(Nc3ccccc3C(=O)O)c(OC)c2)ccc1Nc1ccccc1C(=O)O`, `c1ccc2cc(OCCOCCOc3ccc4ccccc4c3)ccc2c1` is higher in Inhibition: -0.01% for the first, 11.21% for the second.

Going from `NC(=O)Nc1ccc(Nc2ccccc2)cc1` to `Cc1ccc(C(=N)Nc2ccccc2)cc1`, the Inhibition rises from 5.31% to 18.31%.

Compared with `CCOC(=O)c1c(C)nc(C)c(C(=O)OCC)c1-c1cccnc1`, `CCOC(=O)c1c(C)oc(C)c(C(=O)OCC)c1=O` is higher in Inhibition: 5.06% for the first, 10.69% for the second.

Going from `COC(=O)c1cc(C)c(C)cc1NC1OC(CO)C(O)C1O` (stereo not drawn) to `COc1cc(NC(C)=O)c2ncccc2c1NC(C)=O`, the Inhibition rises from 12.31% to 18.39%.

Going from `CN(C)C(=S)/N=c1\ssc(=S)n1Cc1ccco1` to `CN(C)C(=O)OCC1COc2ccccc2O1` (stereo not drawn), the Inhibition rises from 0.81% to 12.42%.

Compared with `O=C(O)/C=C\c1cc2c(cc1[N+](=O)[O-])OCO2`, `O=C(O)c1ccc(O)c(O)c1` [PROTOCATECHUIC ACID] is higher in Inhibition: 10.81% for the first, 17.43% for the second.

First: CSC(=N)NS(=O)(=O)c1ccc(NC(C)=O)cc1
Second: CC(=O)Nc1ccc(Cc2nc3c(=O)n(C)c(=O)n(C)c3[nH]2)cc1
The Inhibition of the first is lower: 3.27% for the first, 6.41% for the second.

Going from `CSc1nc(O)nnc1Sc1ccccc1` to `c1ccc(-c2cc3ccccc3[nH]2)cc1` [2-PHENYL-1H-INDOLE], the Inhibition rises from 7.57% to 15.65%.

Compared with `NC(=S)N/N=C/c1cc(-c2cccc(N)c2)ccn1`, `Cc1cc(NC(=O)c2ccccc2)c(Cl)cc1N` is lower in Inhibition: 45.35% for the first, 14.81% for the second.

Going from `CC1(c2ccc3ccccc3c2)CCC(=O)O1` (stereo not drawn) to `O=S(=O)(O)c1ccc(/N=N/c2ccccc2)cc1`, the Inhibition rises from 5.94% to 7.84%.

Going from `CC1=C(O)C(=O)C(c2c(C)cc(C)c(Br)c2C)=C(O)C1=O` to `COC(=O)C1=C(C)NC(C)=C(C(=O)OC)C(N2C(=O)CCC2=O)C1` (stereo not drawn), the Inhibition falls from 20.53% to 9.26%.

First: C(=C\CSc1ccccn1)/CSc1ccccn1
Second: CC(=O)OCCN1c2ccccc2Sc2cnccc21
The Inhibition of the first is higher: 8.71% for the first, 5.46% for the second.

Going from `Clc1nc(Oc2ccccc2)nc(-c2cn(-c3ccccc3)c3ccccc23)n1` to `Cc1ccc(/N=N/c2c(N)nn(-c3ccccc3)c2N)cc1`, the Inhibition rises from 3.03% to 11.62%.

Going from `COC(=O)C1=CC(=O)N2CCN=C2S1` to `CCNc1nn2ccccc2c1/C=C(/C#N)C(=O)OCC`, the Inhibition falls from 13.6% to 11.76%.

First: CC(C)CNC(=O)/C=C\C(=O)O
Second: N#CNC(=N)c1ccccc1
The Inhibition of the first is lower: 9.3% for the first, 9.63% for the second.

Going from `CSc1nc(O)cc(Cl)n1` to `Cn1ncc2c(Nc3ccc(O)cc3)nc(Cl)nc21`, the Inhibition rises from 11.43% to 11.85%.

Compared with `O=C1CCCc2cc3c(cc21)CC1(C3)Cc2cc3c(cc2C1)C(=O)CCC3`, `C=CCNC(=S)N1CCN(c2ccccc2Cl)CC1` is higher in Inhibition: 10.84% for the first, 17.35% for the second.

First: Nc1ccc(Br)cc1Br
Second: Nc1cnc(Nc2ccc(Br)cc2)nc1N.O=S(=O)(O)O
The Inhibition of the first is higher: 7.43% for the first, 6.45% for the second.

Compound `CCCn1cnc2c(Sc3c([N+](=O)[O-])ncn3C)nc(N)nc21` has an Inhibition of 9.05%.
